Publication PMC4336329 (PLoS ONE, 2015)
Hit rate of the full screen: of about 310,000 compounds, about 2,200 (0.71%) showed an effect of 50% or more. The effect is printed as a negative number. The list comes from a sample in which strong results are over-represented; it also holds similar structures and randomly drawn compounds.

target: human ether-à-go-go-related gene (hERG) potassium channel (human, UniProt Q12809); test: primary screen, population patch clamp on CHO cells stably expressing hERG; higher = less effect of the substance
Sequence (Q12809 whole entry, looked up): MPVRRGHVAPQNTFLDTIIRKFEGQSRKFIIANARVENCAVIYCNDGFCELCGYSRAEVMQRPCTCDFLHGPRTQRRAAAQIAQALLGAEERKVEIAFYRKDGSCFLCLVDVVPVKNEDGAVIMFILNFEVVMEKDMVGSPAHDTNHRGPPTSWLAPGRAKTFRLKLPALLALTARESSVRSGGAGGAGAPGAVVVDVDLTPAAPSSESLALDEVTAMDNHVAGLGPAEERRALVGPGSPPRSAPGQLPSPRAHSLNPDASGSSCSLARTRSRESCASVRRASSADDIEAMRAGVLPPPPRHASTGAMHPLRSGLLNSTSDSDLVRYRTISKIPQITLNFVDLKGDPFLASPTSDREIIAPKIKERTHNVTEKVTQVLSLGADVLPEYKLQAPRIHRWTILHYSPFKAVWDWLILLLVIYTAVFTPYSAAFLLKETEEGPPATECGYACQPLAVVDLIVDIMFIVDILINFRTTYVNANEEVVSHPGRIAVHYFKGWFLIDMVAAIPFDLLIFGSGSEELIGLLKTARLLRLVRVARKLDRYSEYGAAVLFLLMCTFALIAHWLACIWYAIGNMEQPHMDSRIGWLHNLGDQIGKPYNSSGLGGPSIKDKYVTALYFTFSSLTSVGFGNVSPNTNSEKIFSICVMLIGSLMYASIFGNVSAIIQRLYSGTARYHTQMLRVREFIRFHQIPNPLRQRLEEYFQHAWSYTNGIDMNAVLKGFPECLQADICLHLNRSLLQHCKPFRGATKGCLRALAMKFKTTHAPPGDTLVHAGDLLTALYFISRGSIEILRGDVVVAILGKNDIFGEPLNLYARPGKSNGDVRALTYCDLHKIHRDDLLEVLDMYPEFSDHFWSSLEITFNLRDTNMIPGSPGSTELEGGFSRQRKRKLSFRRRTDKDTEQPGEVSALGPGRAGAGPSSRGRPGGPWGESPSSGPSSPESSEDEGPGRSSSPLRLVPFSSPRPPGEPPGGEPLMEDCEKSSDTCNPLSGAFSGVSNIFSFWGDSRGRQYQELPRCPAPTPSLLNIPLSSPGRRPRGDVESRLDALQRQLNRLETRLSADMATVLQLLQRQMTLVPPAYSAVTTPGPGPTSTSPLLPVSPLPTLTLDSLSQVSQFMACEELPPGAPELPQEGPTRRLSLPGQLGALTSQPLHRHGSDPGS

Structure (SMILES)	hERG current change (%, negative = inhibition) at 1uM [%]
COc1ccc(NC(=O)c2cc([N+](=O)[O-])ccc2NC(=O)CNC2CCCCC2C)c(OC)c1 (centres unmarked)	-78.8
CC(C)(C)NCc1cc2ccccc2[nH]c1=O	8.1
Cc1ccccc1C(=O)Nc1ccnc(-c2ccncc2)n1	14.1
O=C(c1cc(F)ccc1F)C1CCCN(C(=O)CSc2ccccn2)C1 (centres unmarked)	-3.1
Cl.O=C(c1ccco1)N1CCN(CCCCOc2ccc(F)cc2)CC1	-74.8
COC(=O)c1ccc(N2CCOCC2)c(NC(=O)c2cccs2)c1	0.514
Clc1ccc2c(N3CCNCC3)ccnc2c1	-15.4
Cc1c(CN(C)C(=O)/C=C/c2ccc([N+](=O)[O-])cc2)cnn1C	-65.5
Cc1ccc(NCc2nnc(SCCN3CCCCC3)n2CC2CCCO2)c(C)c1 (centres unmarked)	-10.7
O=[N+]([O-])c1ccc(CN2CCOCCOCCN(Cc3ccc([N+](=O)[O-])cc3)CCOCC2)cc1	-86.9
NS(=O)(=O)c1ccc(CCNc2nc(CN3CCCCC3)nc3sc4c(c23)CCC4)cc1	-53
NS(=O)(=O)c1ccc(O)c(N2C(=O)c3cccc4c(C(=O)O)ccc(c34)C2=O)c1	10.3
COc1ccc(-n2cc(CNC3CCC(O)CC3)c(-c3cccc(F)c3)n2)cc1 (centres unmarked)	4.86
COC(=O)C1=C(c2ccc(F)cc2OCc2ccccc2)C[C@@H]2CC[C@H]1N2C(=O)NCc1ccc(Cl)cc1	14.6
O=C(/C=C/c1ccoc1)c1ccccc1O	3.71
N=c1c(C(=O)NCC2CCCO2)cc2c(=O)n3ccccc3nc2n1C1CCCC1 (centres unmarked)	-72.2
Cc1ccc(NC(=O)/C=C/c2ccc([N+](=O)[O-])s2)c(C)c1	10.5
Cc1cc(N2CCN(S(=O)(=O)c3ccc4ccccc4c3)CC2)n2ncnc2n1	-48.4
Cc1ccc(NC(=O)c2ccncc2)cc1S(=O)(=O)N(C)C	0.0196
O=C(CN1CCN(c2ccc(Cl)cc2)CC1)NCc1ccccc1	-23.6
COc1cccc(C2CNC3(CCCC(C)C3)c3[nH]c4ccccc4c32)c1OC.Cl (centres unmarked)	8.05
COc1ccccc1Nc1nc(N)nc(CN2CCOCC2)n1	14.7
COc1ccccc1C(=O)Nc1ccnn1C1CCN(CC2CC=CCC2)CC1 (centres unmarked)	-69.1

Structure (SMILES)	hERG current change (%, negative = inhibition) at 1uM [%]
CCN(C(=O)CSc1nnc(NC2CCCCC2)s1)C1CCS(=O)(=O)C1 (centres unmarked)	2.2
CCOC(=O)C1(CCCc2ccccc2)CCN(C(=O)C2CCCO2)CC1 (centres unmarked)	5.58
COc1ccc(C[C@@H]2CN3C(=NC[C@@H]3C)N2CCNC(=O)c2ccc(C)c(Br)c2)cc1	-64.9
CCCCn1c(N)c(N(CCC(C)C)C(=O)c2ccc(C)c(S(=O)(=O)N3CCOCC3)c2)c(=O)[nH]c1=O	5.89
O=C(Nc1ccccc1N1CCCC1)c1ccccc1F	6.48
O=C(CN1CCN(C(=O)c2ccccc2)CC1)Nc1ccccc1	3.18
CN1CCN(CCCC(=O)c2ccc(F)cc2)CC1.Cl	-1.2
CCC(C)(C)c1ccc(OCCCC[n+]2cccc(C)c2C)c(C(C)(C)CC)c1.[Br-]	-52.7
COc1ccc(N2CCN(Cc3oc(CO)cc(=O)c3O)CC2)cc1	2.29
O=c1c(Cl)c(NCc2ccco2)cnn1C12CC3CC(CC(C3)C1)C2	4.54
CCC(C)N=C1Sc2nc3ccc(C)cc3cc2CN1CCOC (centres unmarked)	-60.4
COc1ccccc1C(=O)C1CCCN(C(=O)c2cccc(-n3cccn3)c2)C1 (centres unmarked)	9.07
Cl.O.O=c1c2ccccc2nc2n1CC/C2=C/N1CCN(c2cccc(C(F)(F)F)c2)CC1	5.54
CCN1CCN(c2ccc(NC(C)=O)cc2Cl)CC1	10.3
O=C(COc1ccc(-n2ccnc2)cc1)Nc1cccc(F)c1	-13
O=C(CSc1ccc2nnc(-c3ccncc3)n2n1)NCc1ccco1	-7.28
O=C1CCN(Cc2ccccc2)CCN1[C@H](COc1ccccc1)Cc1ccccc1	-7.61
CCOc1ccc(C(=S)N2CCOCC2)cc1	5.79
Nc1nc(CN2CCN(Cc3ccc4c(c3)OCO4)CC2)nc(Nc2ccccc2)n1	-77.4
O=C(Nc1ccc(Cl)cc1)Nc1ccc2c(c1)OCO2	12.5
CS(=O)(=O)N1CCc2cc(C(=O)Nc3ccc(COCC(F)(F)F)cc3)ccc21	10.4
COc1ccc(-n2nnnc2SCC(=O)c2ccc(O)c(O)c2)cc1	1.49
O=C(NCc1ccccc1)c1onc(CSc2ccc(F)cc2)c1C(=O)NCCCN1CCOCC1	-54.9

Structure (SMILES)	hERG current change (%, negative = inhibition) at 1uM [%]
Cc1ccc(-n2c(N)c(C#N)c(-c3ccc(Cl)cc3)c(C#N)c2=O)cc1	10.8
Cc1cccn2c(CN3CCSCC3)c(C(=O)N3CCOCC3)nc12	-1.36
COc1ccc(S(=O)(=O)N2CCN(Cc3ccc(Cl)cc3)CC2)cc1	-4.05
COc1cc(OC)c(OC)cc1CN1CCCC(C(=O)c2ccc3c(c2)OCO3)C1 (centres unmarked)	-27.7
CC(C)(CO)CN1CCC(n2nccc2NC(=O)C2CCCC2)CC1	10.2
O=C(NCCCN1CCCC1=O)c1ccc(Cl)c(S(=O)(=O)N2CCCCC2)c1	9.57
Cc1ccc2c(CN3CCOCC3)cc(=O)oc2c1	-6.01
CN1C2C=C(N(CCc3ccccc3)C(=O)c3ccc(Cl)cc3)CC1CC2.Cl (centres unmarked)	-19.7
Nc1nc(N)c(N=Nc2ccc(C(=O)O)cc2)c(N)n1	8.04
CCOc1cc(NC(=O)c2ccccn2)c(OCC)cc1NC(=O)c1ccc(OC)cc1	3.95
CCOC(=O)CSc1nc2ccccc2c(=O)n1CC	-1.18
CC(=O)c1ccc(-c2ccc(C(=O)NC3CCCCCC3)o2)cc1	29.5
CCOCCN1CCN(c2c(CC)c(C)nc3cc(-c4cc(OC)cc(OC)c4)nn23)CC1	-14
Cc1ccc(N2C(=O)C(CN3CCCC3)C2c2ccccc2)cc1 (centres unmarked)	-70.6
O=C1CCN(CCc2ccccc2)CCN1[C@H](CO)c1ccccc1	-7.26
CCOc1ccc2[nH]c3c(N4CCN(C(=O)c5ccco5)CC4)ncnc3c2c1	-3.41
Cc1cc(NC(=O)CSc2nc3c(c(=O)n2-c2ccc(Br)cc2)SCC3)no1	6.41
CC(C)n1c(N2CCN(C(=O)c3cccs3)CC2)nc2ccccc21	-26.9
O=C(NCCCn1ccnc1)/C(=C\c1ccc(Br)cc1)NC(=O)c1ccccc1F	-81.5
COc1ccc(CCNC(=O)Cc2cccs2)cc1	16.8
O=C(O)C1=C[C@H](C2CC2)C[C@H](OCCCCO)O1	12.3
Cc1ccc(Cn2c(=N)c(C(=O)NCc3ccco3)cc3c(=O)n4ccccc4nc32)cc1	-67.9
CCCCC(c1nnnn1C1CCCC1)N1CCN(C(=O)c2ccco2)CC1.Cl (centres unmarked)	-13.5

Structure (SMILES)	hERG current change (%, negative = inhibition) at 1uM [%]
Cc1cc(N2CCN(S(=O)(=O)c3ccc(C)c(C)c3)CC2)c2ccccc2n1	-18.3
CCOC(=O)c1[nH]c(C)c(C(=O)NCc2ccc(Cl)cc2)c1C	-4.65
COC(=O)c1ccc(CN2CCN(CCCc3ccccc3)C(CCO)C2)cc1 (centres unmarked)	-29.1
COc1cccc(N2CCc3c(C)nc4ccc(Cl)cc4c32)c1	-48.5
COc1ccc(CNc2nc3c(c(=O)n(Cc4ccc(Br)cc4)c(=O)n3C)n2C)cc1	-10.5
CCc1ccc(NC(=O)c2noc(C(C)C)c2[N+](=O)[O-])cc1	8.97
COc1ccc(Nc2nc(N)nc(CN3CCC(Cc4ccccc4)CC3)n2)cc1	-81
S=c1[nH]nc(-c2ccc(Cl)cc2)n1-c1ccc2c(c1)OCCO2	7.4
COCCn1nnnc1C(c1ccc(OC)cc1OC)N1CCN(c2ccccc2)CC1 (centres unmarked)	-54.1
CCOC(=O)C1(CCCc2ccccc2)CCN(Cc2ccn[nH]2)CC1	-27.8
CCOc1ccccc1CN1CCN(Cc2ccc(C)o2)CC1CCO (centres unmarked)	-9.63
C=CCn1c(=N)c(C(=O)OCC)cc2c(=O)n3cccc(C)c3nc21	-73.7
CC(C(=O)N1CCc2ccccc21)N1CCN(Cc2ccccc2)CC1 (centres unmarked)	4.18
CCN1CCN(c2ccc(NC(=O)c3ccc4c(c3)OCO4)cc2)CC1	-16.7
N#Cc1ccc(S(=O)(=O)NCC(=O)OCC(=O)NCCc2ccccc2)cc1	14.7
CC(=O)n1cc(/C=N/NC(=O)c2cccc(O)c2)c2ccccc21	13.7
Cc1ccc(-c2cc(C(=O)N3CCCc4ccccc43)no2)cc1	-75.5
CCC(C)N(C)Cc1cccc(C2(O)CCN(S(=O)(=O)c3ccc(F)cc3)CC2)c1 (centres unmarked)	-30.8
COc1ccc(CC(=O)OCC(=O)N2CCCc3ccccc32)cc1	7.67
O=C(Nc1ccccc1SCC1CSc2nc3ccccc3c(=O)n21)c1ccccc1Cl (centres unmarked)	-53.2
